These results are taken from ChEMBL document CHEMBL3988442, “University of Dundee, Small-Polar-MMV Screening Library” (2021).

Molecules are shown by their SMILES.

This experiment deals with Sialic acid-binding Ig-like lectin 9 (Homo sapiens) (UniProt Q9Y336). The experiment can be described thus: Hs-Siglec9 ALPHAscreen SOP 20170721. More on the design: scale not given: direction of the effect not stated beside the values. Conditions: 10 µM. For orientation: In Alpha technology, singlet oxygen from a donor bead excites a nearby acceptor bead.
Sequence of Sialic acid-binding Ig-like lectin 9 (Homo sapiens) (Q9Y336 whole entry): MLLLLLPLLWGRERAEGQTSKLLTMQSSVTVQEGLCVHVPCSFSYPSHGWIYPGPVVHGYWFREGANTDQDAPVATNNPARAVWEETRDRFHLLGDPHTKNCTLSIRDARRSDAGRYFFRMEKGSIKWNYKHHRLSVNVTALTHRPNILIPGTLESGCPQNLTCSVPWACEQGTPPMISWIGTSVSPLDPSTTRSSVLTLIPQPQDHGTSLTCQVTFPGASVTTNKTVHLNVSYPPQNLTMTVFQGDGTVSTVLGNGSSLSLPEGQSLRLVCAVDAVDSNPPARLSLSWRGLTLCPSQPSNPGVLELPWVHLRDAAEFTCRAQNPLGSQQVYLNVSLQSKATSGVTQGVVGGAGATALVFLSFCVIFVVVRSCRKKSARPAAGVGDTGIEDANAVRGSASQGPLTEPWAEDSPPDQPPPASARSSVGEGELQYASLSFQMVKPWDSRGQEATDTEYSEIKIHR
As to `c1cnn(Cc2nnc(C3CCN(C4CCOCC4)CC3)n2C2CC2)c1`, the Percent Effect worked out at 24.9%. As for `CCOc1ccccc1C(CC(=O)Nc1ccc(C)cn1)NC(C)=O` (stereo not given), the figure is 5.85%; as for `Cc1nc(C)n(CC2CN(Cc3cccnc3)CCO2)n1` (stereo not given), -5.07%. Regarding `CCOc1ccc(C#N)cc1NCC(=O)Nc1cc(F)ccc1F`, the Percent Effect is -0.166%. The result for `COCC1CN(C(=O)C2=CCCCC2)Cc2cnn(CC3CC3)c21` (stereo not given) reads 2.46%; that for `O=S1(=O)COCCN1Cc1cccc(Cl)c1`, 6.98%. As for `COCCN(Cc1nc2c(cnn2C)c(=O)[nH]1)Cc1ccco1`, the figure is -3.6%. As for `O=C(c1ccc(F)cc1)N1CCN2C[C@H](OCc3ccccn3)C[C@H]2C1`, the figure is -1.47%. As for `CCO[C@@H]1CCN(C(=O)c2ccc[nH]2)[C@@H]1Cc1cnn(C)c1`, the Percent Effect is -3.48%.

Take `O=C1C[C@H]2[C@@H](CCN2C(=O)c2ccccc2)N1CCN1CCOCC1`: the Percent Effect was found to be 2.27%. As for `CC(NC(=O)NCCCn1cccn1)c1ccc2c(c1)NC(=O)CO2` (stereo not given), the figure is -5.5%; as for `CCc1nc(C(=O)N2CCCC2)nn1-c1ccccc1Cl`, 16.4%; as for `CN(CCOc1cccc(CNC(=O)C2CC2)c1)C1CCOCC1`, -1.13%. Take `CC(C)C1CN(C(=O)c2ccc(N3CCCC3)nc2)CCS1` (stereo not given): the Percent Effect is 2.6%.

Regarding `O=C(CCn1ccccc1=O)Nc1ccc(F)c(Cl)c1`, the Percent Effect was found to be 0.784%. The result for `CCS(=O)(=O)c1ccccc1N1CCC(NC(=O)NC2CCCC2)CC1` reads 8.77%; that for `O=C(NS(=O)(=O)c1cc(Cl)sc1Cl)c1cccc2c1OCCO2`, -2.91%; that for `CN(C)C(=O)CNC(=O)c1ccc(Cl)cc1F`, -6.12%. As for `COc1cccc(N2CCN(CCC(=O)NC3CCCC3)CC2)c1`, the figure is 5.22%; as for `c1csc(CN2Cc3nccn3CC(Cn3cncn3)C2)n1` (stereo not given), 63.8%. Turning to `Cc1cc2nc(SCC(=O)N3CCCC3)n(-c3ccccc3)c(=O)c2[nH]1`, the Percent Effect is -3.44%. The result for `Cc1ccc(CN2CCCC3(CCN(S(C)(=O)=O)C3)C2)o1` (stereo not given) reads 5.08%; that for `CC(NC(=O)NCC1(N2CCCCC2)CCCCC1)c1nncn1C` (stereo not given), 0.417%. As for `CCOc1ncccc1C(=O)N(C)Cc1ncc(C)c(OC)c1C`, the Percent Effect was -3.9%. As for `Cc1cc(C[C@@H]2COC[C@H]2NCc2ccc(Br)s2)on1`, the figure is -0.828%; as for `CC(C)N1CCC(Cc2cncc(-c3ccccc3C(=O)O)n2)CC1`, 5.58%.

`Cc1ccc2oc(CNC(C)c3nnc4n3CCCC4)cc2c1` (stereo not given): the Percent Effect was -1.29%. With `CC(=O)N1CCN(C(=O)NCc2csc(Br)c2)CC1`, the Percent Effect is 5.56%.

Consider `CCc1noc(C(C)N2CCN(Cc3nc(C)c(C)o3)CC2)n1` (stereo not given), for which the Percent Effect stood at 1.87%. The result for `CC(C)c1csc(C2CCCN(C(=O)c3ncccn3)C2)n1` (stereo not given) reads -10.4%; that for `CC(C)(C)N1CC(C(=O)N2CCN(CCn3cccc3)CC2)CC1=O` (stereo not given), 27.1%; that for `CC(C)c1nc(C2CCCN2CCc2ccncc2)no1` (stereo not given), -0.839%. As for `CC(=O)NCc1ccc(C(=O)N2CCCC2c2cnn(C)c2)o1` (stereo not given), the figure is 3.5%. In the case of `CC(C)NC(=O)c1n[nH]c(-n2cnnc2)n1`, the Percent Effect was determined as 5.32%. As for `Cc1cc(C)n(CC2CN(Cc3nc(-c4ccoc4)no3)CCO2)n1` (stereo not given), the Percent Effect worked out at 0.775%. As to `Cc1nn(C)c(N2CCOCC2)c1CNCc1ccc(Cl)s1`, the Percent Effect was -1.94%. The result for `CC(=O)N1CCCN(c2nccc(-c3cn(C)nc3C)n2)CC1` reads 25.5%. The result for `Cc1scc(C(=O)N2CCC3(CCCN(C)C3=O)C2)c1-c1ccccc1` (stereo not given) reads -1.74%.

For the compound `Cc1cccc2[nH]c(C3CCN(C(=O)c4ccnn4C)CC3)nc12`, the Percent Effect is 3.85%. As for `Cc1cccc(CN2CCc3c(nc(N4CCCCC4C)[nH]c3=O)C2)n1` (stereo not given), the figure is 7.92%.
